# From PubChem
# bovine MsrA act = bovine MsrA enzyme activators, primary screen, biochemical, absorbance, HTS; purified bovine MsrA, absorbance read-out; activation, % at 10.6 µM; 360,000 compounds, 0.3% hits; in the data active = activation above about 7.5%;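 note: 0% = vehicle and 100% = reference activator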
# MsrA inh = bovine MsrA enzyme inhibitors, primary screen, biochemical, absorbance, HTS; Methionine sulfoxide reductase A (Bos taurus); purified bovine MsrA, absorbance read-out; inhibition, % at 15.5 µM; 360,000 compounds, 0.75% hits; in the data active = inhibition above about 4.5%;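 note: 0% = vehicle wells with enzyme and 100% = reference inhibitor wells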
# HGIII-sPLA2 inh = human group III sPLA2 inhibitors, primary screen, biochemical, QFRET, BODIPY PC-A2 liposome substrate. Group 3 secretory phospholipase A2 (Homo sapiens), Q9NZ20. QFRET BODIPY PC-A2 liposome hydrolysis, fluorescence. inhibition, % at 12.2 µM. 370,000 compounds, 0.56% hits. AID 743126, 2013;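 active = inhibition above mean plus 3 SD of compounds lying within the high and low control bounds, cut at about 19% in these data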;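 note: 0% = median of test compound wells and 100% = no enzyme DMSO wells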
# Target sequence (Q9NZ20 whole entry, looked up): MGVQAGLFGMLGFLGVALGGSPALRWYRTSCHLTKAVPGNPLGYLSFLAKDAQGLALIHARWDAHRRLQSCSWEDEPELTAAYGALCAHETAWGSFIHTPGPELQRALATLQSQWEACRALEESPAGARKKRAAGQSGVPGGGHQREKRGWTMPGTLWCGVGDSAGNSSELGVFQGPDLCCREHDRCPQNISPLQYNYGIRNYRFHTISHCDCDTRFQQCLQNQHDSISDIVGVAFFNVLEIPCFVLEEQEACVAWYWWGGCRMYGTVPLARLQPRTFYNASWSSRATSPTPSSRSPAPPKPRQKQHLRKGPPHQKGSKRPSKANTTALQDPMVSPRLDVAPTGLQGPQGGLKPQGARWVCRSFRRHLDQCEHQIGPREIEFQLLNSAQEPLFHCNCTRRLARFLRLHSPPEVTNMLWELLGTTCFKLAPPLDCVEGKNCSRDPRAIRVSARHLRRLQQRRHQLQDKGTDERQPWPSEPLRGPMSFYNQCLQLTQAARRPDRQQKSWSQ
# rCAG RNA binder = binders of r(CAG) RNA repeats, primary screen, biochemical, fluorescence | inhibition, % at 3 µM | 370,000 compounds, 1.3% hits | r(CAG) RNA repeat, TO-PRO-1 dye displacement fluorescence;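 active = inhibition above the plate cutoff, the mean of all test compounds on that plate plus 3 SD, cut at about 35% in these data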;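 note: 0% = DMSO alone and 100% = 100 µM mitoxantrone as full dye displacement; higher means more dye released from RNA so lower well fluorescence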
# rCAG bind conf = small molecules binding CAG repeat RNA – biochemical, fluorescence, confirmation; shares compounds with rCAG RNA binder; r(CAG) RNA repeat, TO-PRO-1 dye displacement fluorescence; inhibition, % at 3 µM; 4,300 compounds, 70% hits; AID 652065, 2013;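 active = inhibition above a per-plate cutoff, the mean inhibition of sample wells plus 3 SD, cut at about 35% in these data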;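 note: loss of TO-PRO-1 fluorescence as compound displaces dye from 1x1 AA loop RNA; 0% = DMSO only wells and 100% = 100 µM mitoxantrone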
# DNA CAG counter = displacement of TO-PRO-1 from CAG DNA duplex, counter-screen for rCAG RNA repeat binder project, biochemical, fluorescence, TO-PRO-1 dye, d(CAG) DNA oligo. shares compounds with rCAG RNA binder. d(CAG) DNA oligo TO-PRO-1 dye displacement. inhibition, % at 3 µM. 4,300 compounds, 94% hits;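 active = inhibition above its plate's cutoff, the mean test-well inhibition plus 3 SD, cut at about 4.8% in these data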;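 note: 0% = DNA dye mix with DMSO and 100% = 100 µM mitoxantrone; hits displace the dye from DNA and so lower well fluorescence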
# Starred values were filed as active, the others as inactive; nt = no result given. This is a sample that favours compounds with a hit; in the whole collection about 2.8% have one here.
SMILES,bovine MsrA act,MsrA inh,HGIII-sPLA2 inh,rCAG RNA binder,rCAG bind conf,DNA CAG counter
COc1ccc(C)cc1NC(=O)CNC(=O)Cn1ccc2ccccc2c1=O,-2.7,-0.6,2.2,-2.1,nt,nt
COc1cccc([C@@H]2CC=C(C(=O)O)[C@H](c3ccc(Cl)cc3)N2S(=O)(=O)c2ccc(C)cc2)c1,-2.9,-1.0,-13.3,63.5*,62.3*,22.8*
COc1cc(/C=C2\C(=N)N3N=C(S(C)(=O)=O)SC3=NC2=O)ccc1OC(=O)c1cccs1,-4.8,2.3,-0.3,51.9*,85.6*,63.1*
O=c1cc(-c2ccccc2)oc2cc(O)c(O)c(O)c12,-5.2,1.1,6.3,38.3*,34.4,14.2*
Cc1cccc2sc(NC(=O)c3ccc(NS(=O)(=O)c4cccs4)cc3)nc12,-5.4,3.6,-84.2,80.3*,75.7*,40.5*
CCOC=C1SC(=S)N(c2ccccc2OC)C1=O,-2.4,1.6,-30.7,3.0,nt,nt
Clc1ccc(-c2ccc(-c3nn4c(-c5ccco5)nnc4s3)o2)cc1,-7.3,-0.2,0.2,34.7*,12.4,9.1*
Cc1ccc(-n2nc(C)c3c2NC2=C(C(=O)CC(C)(C)C2)C3c2ccccc2OCC(=O)O)cc1 (stereo not drawn),-3.2,1.4,-24.3,37.3*,40.5*,9.4*
Cc1ccc(-n2[nH]c(C)c(C=Nc3ccc4[nH]c(=O)[nH]c4c3)c2=O)cc1C,-7.6,2.4,-18.1,-7.5,nt,nt
CCN(C(=O)CSc1nc2n[nH]c(C)c2c(=N)n1-c1ccc(Cl)c(C)c1)c1cccc(C)c1,-4.6,1.0,4.9,7.2,nt,nt
S=c1[nH]nc(-c2cc(-c3ccccc3)n[nH]2)n1/N=C/c1cccs1,-0.8,-0.8,5.2,35.5*,39.2*,10.3*
COc1ccc2nc(NC(=O)c3ccc(NS(=O)(=O)c4cccs4)cc3)sc2c1,-10.6,3.3,-43.4,64.8*,66.4*,29.1*
c1cn2c(NC3CCCC3)c(-c3ccc(N4CCOCC4)cc3)nc2cn1,0.9,0.9,6.8,3.8,nt,nt
O=C(NNC(=O)c1ccc(F)cc1F)c1ccc(-n2cnnn2)cc1,-0.2,-0.7,-0.9,-0.3,nt,nt
O=C(Nc1ccc(N2C(=O)C3C4C=CC(C4)C3C2=O)cc1)Nc1nncs1 (stereo not drawn),1.2,-0.6,-16.4,10.8,nt,nt
O=C(CSc1ccsc1[N+](=O)[O-])Nc1cc(F)ccc1F,-11.4,0.7,-5.6,37.9*,14.7,10.8*
CC(C)(C)c1ccc(CC(=O)N2CCC2(C)C(=O)NS(=O)(=O)c2cccc(OC(F)F)c2)cc1 (stereo not drawn),1.4,-1.7,-18.7,52.0*,40.9*,9.7*
CC1CC(C)(C)NC(=S)N1CCCC(=O)N1CCN(c2ccccc2F)CC1 (stereo not drawn),-1.8,-0.5,12.7,-4.7,nt,nt
O=C1C=CC(=O)c2c(O)c(N3CCN(CCOCCO)CC3)c(Br)c(O)c21,2.7,0.2,-17.5,53.0*,68.2*,36.0*
CC(=O)C1=C(O)C2(C)c3c(O)c(C)c(O)c(C(C)=O)c3OC2CC1=O (stereo not drawn),-1.5,1.3,0.2,76.3*,52.0*,17.5*
O=C(CSc1nc2ccccc2[nH]1)Nc1nc(-c2cccc(Br)c2)cs1,-6.5,2.6,18.8,57.9*,43.4*,20.9*
Cc1cccnc1NC(=S)NC(=O)c1cncc(Br)c1,-2.4,0.9,6.3,-1.7,nt,nt
O=C(CSc1nnc(-c2cccnc2)n1Cc1ccco1)Nc1ccc(Cl)cc1,nt,nt,-0.4,5.3,nt,nt
O=C(/C=C/C=C/c1ccccc1)CC1(O)C(=O)N(CCc2ccccc2)c2ccccc21 (stereo not drawn),-4.2,1.5,-9.4,0.7,nt,nt
Cn1c(=O)c(C#N)c(-c2ccc(F)cc2)c2cc(C(=O)c3cc(Cl)cc(Cl)c3O)cnc21,-1.5,-1.3,-0.3,74.7*,82.9*,41.3*
O=C(CN1C(=O)/C(=C2/SC(=S)N(CCS(=O)(=O)O)C2=O)c2ccccc21)Nc1cccc(Br)c1,-2.9,-0.8,-10.3,72.9*,80.3*,49.1*
